MARV entry inh – blocks Marburg virus binding to or entry into cells; Marburg virus pseudotyped entry inhibition, cell reporter; AID 540276; Potency, µM (highest dose often 37.8 µM), actives largely listed as inhibitors; 300,000 compounds, 1.8% hits; calls by dose curve; tested in HEK293 cells
Vaccinia mCherry – vaccinia inhibition (mCherry reporter) | Vaccinia virus mCherry reporter infection, fluorescence | Potency, µM (top dose mostly 36.5 µM), actives largely listed as inhibitors | 310,000 compounds, 0.63% hits | AID 720579; calls by dose curve; tested in A549 cells; also: nearly all actives have a fitted effect of over 35% in size
VACV Venus inh – vaccinia inhibition (Venus reporter). Vaccinia virus Venus reporter expression, fluorescence. Potency, µM (titrated, usually from 36.5 µM), actives largely listed as inhibitors. 330,000 compounds, 0.46% hits; calls by dose curve; tested in A549 cells; also: nearly all actives have a fitted effect of over 30% in size
HCV inh – HCV inhibition; 340,000 compounds, 3.4% hits; Huh7.5.1 HCVcc-Cre infection, luciferase reporter, 44 h; Potency, µM (top dose mostly 41.8 µM), hits mostly inhibitors; active = well fitted inhibition curve with a large enough effect; inconclusive = small, poorly fitted or top-dose-only effect, or another doubt; inactive = no such curve, though single readings can be large or run the other way
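Antiviral activity was scored by luciferase reporter output from cells infected with HCVcc-Cre (~0.5 moi) in presence of compound, 44 h infection period, cells seeded 1,000/well 4 h prior.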
Lassa entry inh – blocks Lassa virus binding to or entry into cells | 300,000 compounds, 1.2% hits | AID 540256 | Lassa virus pseudotype entry inhibition, cell reporter | Potency, µM (top dose mostly 37.9 µM), most hits filed as inhibitors; calls by dose curve; tested in HEK293 cells; also: nearly all actives have a fitted effect of over 50% in size
FMDV inh – antivirals against foot and mouth disease virus; AID 1159524; 410,000 compounds, 1.2% hits; FMDV antiviral cell-based qHTS; Potency, µM (titrated, usually from 57.9 µM), actives largely listed as inhibitors; calls by dose curve; tested in HEK293T cells; also: read-out not given here; nearly all actives have a fitted effect of over 45% in size
Each line names hits and unclear results; the compound was inactive in the other large screens; ! = not confirmed by another sample. Hits are enriched below; roughly 5.3% of the tested compounds scored in any of these assays.

CC[C@]12c3[nH]c4cc(CCC(=O)N(C)C)ccc4c3CCN1C(=O)[C@@H](CC(=O)NC/C=C(\C)CCC=C(C)C)C[C@@H]2C(=O)N1CCN(C(=O)C2CC2)CC1	Vaccinia mCherry inconclusive, HCV inh inconclusive (no result: MARV entry inh, Lassa entry inh)
Cc1cnc(SCCN2CCOCC2)nc1C1CCCN(C(=O)c2cccc3c(C)c(C)[nH]c23)C1 (centres undefined)	none (no result: MARV entry inh, HCV inh, Lassa entry inh)
CCc1nn(CC(=O)Nc2ccc(N(CC)CC)cc2C)c(=O)c2cc3sccc3n12	none (no result: HCV inh, Lassa entry inh)
COc1ccccc1OCC(=O)N/N=C(\C)c1ccc2ccccc2c1	Vaccinia mCherry inconclusive (no result: MARV entry inh, HCV inh, Lassa entry inh)
Cc1ccccc1C(=O)Nc1c(C)nc2ccccn2c1=O	none (no result: MARV entry inh, HCV inh)
Cc1cc(/C=C2/NC(=O)NC2=O)c(C)n1-c1sc2c(c1C#N)CCCC2	MARV entry inh inconclusive, Vaccinia mCherry inconclusive, Lassa entry inh 4.47µM
Cc1ccc(NS(=O)(=O)c2ccc(NC(=O)c3cccc(NC(=O)C(C)C)c3)cc2)cc1	MARV entry inh 13µM, VACV Venus inh inconclusive, HCV inh 10µM, Lassa entry inh inconclusive, FMDV inh inconclusive (no result: Vaccinia mCherry)
CCOC(=O)c1cc(NC(=O)c2ccc(C)cc2)c(=O)n2c1oc1ccccc12	none (no result: HCV inh)
COc1ccc(-c2nc3scc(CCNS(=O)(=O)c4ccc(F)cc4F)n3n2)cc1OC	none (no result: MARV entry inh, HCV inh)
Cc1cc(NC(=O)CN2C(=O)CC(c3ccco3)Sc3ccccc32)no1 (centres undefined)	HCV inh 35.5µM (no result: MARV entry inh, Lassa entry inh)
Cc1ccc(-c2cc(C(=O)Nc3sc4c(c3C(=O)NCc3ccco3)CCC4)[nH]n2)c(O)c1	FMDV inh 25µM (no result: Vaccinia mCherry, VACV Venus inh)
C#CCn1c(S(=O)(=O)Cc2ccccc2Cl)nc(-c2ccccc2)c1-c1ccccc1	none (no result: Vaccinia mCherry, VACV Venus inh, Lassa entry inh)
CC(C)C(=O)N1CCC(CN=Cc2c(O)n(C3CCCCC3)c(=O)n(C3CCCCC3)c2=O)CC1	MARV entry inh inconclusive, VACV Venus inh inconclusive, HCV inh inconclusive, Lassa entry inh 14µM, FMDV inh inconclusive
CC(=O)c1ccc(OC(=O)/C=C/c2ccccc2)cc1	none (no result: MARV entry inh, Vaccinia mCherry, VACV Venus inh, Lassa entry inh)
COc1ccc(-c2nc(CS(=O)(=O)CC(=O)Nc3ccc(Cl)cc3)c(C)o2)cc1	HCV inh 10µM (no result: Lassa entry inh)
C=CCOc1c(Br)cc(CNCCCN2CCOCC2)cc1OC	HCV inh inconclusive (no result: MARV entry inh, Vaccinia mCherry, VACV Venus inh, Lassa entry inh)
O=C(CCCCCNc1nc(=S)[nH]c2ccccc12)NCCc1c[nH]c2ccccc12	MARV entry inh inconclusive, HCV inh 20µM, FMDV inh inconclusive
COC(=O)C1=C(C)NC(C)=C(C(=O)OC(C)(C)CN(C)CCC(c2ccccc2)c2ccccc2)C1c1cccc([N+](=O)[O-])c1 (centres undefined)	MARV entry inh inconclusive, Lassa entry inh 8.2µM (no result: Vaccinia mCherry, VACV Venus inh, HCV inh, FMDV inh)
CCCCC(=O)NC(c1ccccc1OC)c1ccc2cccnc2c1O (centres undefined)	Vaccinia mCherry 7.9µM, HCV inh 2.2µM (no result: MARV entry inh, Lassa entry inh)
CC(=O)/C=C\c1cn(-c2ncc(C(F)(F)F)cc2Cl)c2ccccc12	MARV entry inh inconclusive, HCV inh inconclusive, Lassa entry inh inconclusive, FMDV inh 32µM (no result: Vaccinia mCherry)
O=C(c1ccccc1)C1OC1C(=O)c1ccccc1 (centres undefined)	MARV entry inh 7.9µM, Vaccinia mCherry inconclusive, Lassa entry inh inconclusive
CC(C)OC(=O)c1c(NC(=O)c2ccco2)sc2c1CCCCC2	HCV inh inconclusive
COc1ccc(NC(=O)C2=C(C)Nc3ncnn3C2c2ccc[nH]2)cc1 (centres undefined)	none (no result: MARV entry inh, HCV inh)
CCc1ccc2oc(C(=O)NCc3ccncc3)c(C)c2c1	HCV inh 11µM (no result: Vaccinia mCherry, VACV Venus inh)
Cc1ccc(C(=O)Nc2ccc(S(=O)(=O)N3CCC(c4nc5ccccc5s4)CC3)cc2)cc1	Vaccinia mCherry inconclusive, VACV Venus inh inconclusive, FMDV inh inconclusive (no result: HCV inh)
C=C1C(=O)O[C@@H]2C[C@@H](C)[C@@H]3C4OC4C(=O)[C@@]3(C)[C@@H](O)[C@H]12 (some centres undefined)	Vaccinia mCherry inconclusive, VACV Venus inh 14µM, HCV inh inconclusive, FMDV inh inconclusive (no result: MARV entry inh, Lassa entry inh)
O=C(NCCCN1CCN(c2ccc(F)cc2)CC1)C1CCCN(c2ncnc3c2nc2n3CCCCC2)C1 (centres undefined)	MARV entry inh inconclusive, HCV inh inconclusive, Lassa entry inh inconclusive, FMDV inh inconclusive
COc1cc2c(cc1OC)-c1c(oc3cc(O)cc(O)c3c1=O)CO2	none (no result: MARV entry inh, HCV inh, Lassa entry inh)
Cc1cccc(CNC(=O)c2cnn(-c3nccc(-c4ccccc4F)n3)c2C)n1	none (no result: MARV entry inh, HCV inh, Lassa entry inh)
O=C(NCCC1=CCCCC1)c1ccc(Cl)c(S(=O)(=O)N2CCOCC2)c1	HCV inh inconclusive, FMDV inh inconclusive (no result: Vaccinia mCherry, VACV Venus inh)
Cc1c(C(=O)N(C)C)sc2c1c(=O)n(-c1ccccc1C(F)(F)F)c(=O)n2Cc1cccc(F)c1	none (no result: MARV entry inh, HCV inh)
COc1ccc(C2Nc3ccccc3C(=O)N2c2ccccc2F)cc1COc1ccc(NC(C)=O)cc1 (centres undefined)	none (no result: MARV entry inh, HCV inh, Lassa entry inh, FMDV inh)
CCOC(=O)c1c(-n2c(C)cc(/C=C3\C(=O)NC(=O)N(C)C3=O)c2C)sc2c1CCCC2	MARV entry inh inconclusive, HCV inh 14.1µM, Lassa entry inh inconclusive (no result: Vaccinia mCherry, VACV Venus inh)
O=C(c1ccoc1)N1CCN(c2cc(-c3ccccc3)nc3cc(-c4ccc(Br)cc4)nn23)CC1	FMDV inh 22µM (no result: MARV entry inh, HCV inh, Lassa entry inh)
Fc1ccccc1Cc1cn2cc(-c3ccc(Cl)cc3)nc2s1	MARV entry inh inconclusive (no result: HCV inh)
COc1ccc(C=CC(=O)c2c(OC)cc(OC)c(OC)c2O)cc1	MARV entry inh inconclusive, Vaccinia mCherry inconclusive, VACV Venus inh inconclusive, FMDV inh 18µM
CCCC(=O)NCCCCNC(=O)CCC	none
COc1ccc(CN(C(=O)c2nsc(Cl)c2Cl)C(C(=O)NC2CCCC2)c2ccc(C)cc2)cc1 (centres undefined)	MARV entry inh inconclusive, HCV inh inconclusive, Lassa entry inh 16µM
COC(=O)c1ccccc1NC(=O)c1ccc2c(Cl)c3c(nc2c1)CCCC3	none (no result: HCV inh)
COc1cc(CNn2nnnc2N)cc(Br)c1OCC(=O)NC(C)(C)C	none (no result: Vaccinia mCherry, VACV Venus inh)
Fc1cccc(/C=N/n2c(C3CCCCC3)n[nH]c2=S)c1	none (no result: MARV entry inh, Vaccinia mCherry, VACV Venus inh, Lassa entry inh)
Cc1ccc(NC(=O)c2cn3c4c(ccc(Cl)c4c2=O)OC(C)C3)c(C)c1 (centres undefined)	none (no result: MARV entry inh, HCV inh)
O=c1cc2c(nn1Cc1cccc([N+](=O)[O-])c1)-c1ccccc1CC2	HCV inh 13µM (no result: MARV entry inh, Vaccinia mCherry, VACV Venus inh, Lassa entry inh)
CC(=O)Nc1ccc(/C=C2\C=Cc3ccccc32)cc1	none (no result: MARV entry inh, HCV inh, Lassa entry inh, FMDV inh)
Cc1ccc(Cl)cc1N1CCN(CCNC(=O)Nc2ccc(Cl)cc2)CC1	MARV entry inh inconclusive, FMDV inh inconclusive (no result: HCV inh)
Cc1cc(C(=O)C(C)OC(=O)c2ccc(NC(=O)CC#N)cc2)c(C)n1-c1ccccc1 (centres undefined)	MARV entry inh inconclusive, Vaccinia mCherry inconclusive, HCV inh inconclusive, Lassa entry inh inconclusive, FMDV inh 16µM
Cc1ccc(NC2=C(N3CCCCC3)C(=O)c3ccccc3C2=O)cc1	MARV entry inh inconclusive, Lassa entry inh inconclusive (no result: FMDV inh)
Cc1ccc(N2NC(=O)/C(=C\c3cc4c(cc3[N+](=O)[O-])OCO4)C2=O)cc1C	FMDV inh 13µM
Cc1ccc(-n2nnnc2-c2cnn(-c3ccc(F)cc3)c2C(F)(F)F)cc1	MARV entry inh inconclusive, HCV inh inconclusive, Lassa entry inh 15µM, FMDV inh inconclusive (no result: Vaccinia mCherry, VACV Venus inh)
